Test [1] can be described thus: qHTS for Inhibitors of the Functional Ribonucleoprotein Complex (vRNP) of Lassa (LASV) Arenavirus: Viability assay - alamar blue signal for LASV Primary Screen (AID 1347083; calls by dose curve; tested in HEK293 reporter line; note: nearly all actives have a fitted effect of over 80% in size; note: potency is the fitted concentration of half-maximal effect).
A short description of test [2]: qHTS for Inhibitors of the Functional Ribonucleoprotein Complex (vRNP) of Lymphocytic Choriomeningitis Arenaviruses (LCMV): Viability assay - alamar blue signal for LCMV Primary Screen (AID 1347085; calls by dose curve; tested in HEK293 reporter line; note: nearly all actives have a fitted effect of over 80% in size; note: potency is the fitted concentration of half-maximal effect). Background: qHTS replaces the single test concentration by a dilution series.
Test [3] deals with Nucleoprotein (Lymphocytic choriomeningitis virus (strain Armstrong)) (UniProt P09992). The test can be described thus: qHTS for Inhibitors of the Functional Ribonucleoprotein Complex (vRNP) of Lymphocytic Choriomeningitis Arenaviruses (LCMV): LCMV Primary Screen - GLuc reporter signal (AID 1347086). For activity change, negative = inhibition: % is set by controls: 0 for no effect and ±100 for the full control effect. Note: nearly all actives have a fitted effect of over 70% in size. Note: potency is the fitted concentration of half-maximal effect.
Chain of Nucleoprotein (Lymphocytic choriomeningitis virus (strain Armstrong)) (P09992 whole entry, looked up): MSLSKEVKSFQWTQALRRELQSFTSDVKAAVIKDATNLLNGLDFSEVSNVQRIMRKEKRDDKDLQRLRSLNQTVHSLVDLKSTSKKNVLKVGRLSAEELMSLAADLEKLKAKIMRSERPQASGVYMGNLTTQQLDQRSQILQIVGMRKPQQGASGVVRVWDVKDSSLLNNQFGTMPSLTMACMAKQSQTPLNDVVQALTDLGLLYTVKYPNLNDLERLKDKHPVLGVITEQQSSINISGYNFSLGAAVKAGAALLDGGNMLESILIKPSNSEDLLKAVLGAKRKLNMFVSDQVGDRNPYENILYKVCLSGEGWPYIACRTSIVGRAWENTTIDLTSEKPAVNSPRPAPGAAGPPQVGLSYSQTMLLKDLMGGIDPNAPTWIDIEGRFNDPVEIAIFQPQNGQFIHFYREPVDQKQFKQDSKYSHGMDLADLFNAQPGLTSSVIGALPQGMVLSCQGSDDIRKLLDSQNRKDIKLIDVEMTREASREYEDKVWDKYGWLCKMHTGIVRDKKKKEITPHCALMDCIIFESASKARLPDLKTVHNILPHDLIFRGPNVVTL
Test [4] relates to CRL-7250. The test can be described thus: qHTS assay to identify novel small-molecules to repurpose for Merkel cell carcinoma treatment (AID 1296009; active = well fitted curve in the direction sought with a large enough effect; an effect the other way counts as inactive or inconclusive; note: nearly all actives have a fitted effect of over 60% in size). As to conditions: MCC and control cell lines, CellTiter-Glo viability, 72 h; series mostly up to 92 µM. In outline: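 72 hr, 37 degree celsius; NPC 8-pt / MIPE 11-pt dose response; compound pinned in DMSO; CellTiter-Glo, 10 min RT, luminescence; normalized to no-cell and DMSO controls.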

Test [5] is described as follows: qHTS for Inhibitors of the Functional Ribonucleoprotein Complex (vRNP) of Lassa (LASV) Arenavirus: LASV Primary Screen - GLuc reporter signal (AID 1347082; calls by dose curve; tested in HEK293 reporter line; note: nearly all actives have a fitted effect of over 60% in size; note: potency is the fitted concentration of half-maximal effect; for activity change, negative = inhibition: % is set by controls: 0 for no effect and ±100 for the full control effect).
The nature of test [6]: Cytotoxicity counterscreen for inhibitors of SARS-CoV-2 cell entry (AID 1645845). Note: nearly all actives have a fitted effect of over 50% in size. In a few lines:
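48 h compound treatment (after 1 h preincubation), HEK293-ACE2 cells, 37 C/5% CO2; ATP luminescence endpoint; normalized to cell wells and media blanks.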
On the technique in general: A counterscreen serves to expose hits that act by an unwanted route or on another target.

Test [7] in a line: Primary qHTS to identify inhibitors of SARS-CoV-2 cell entry (AID 1645846). Note: nearly all actives have a fitted effect of over 45% in size. Note: potency is the fitted concentration of half-maximal effect. As to conditions: activity change, negative = inhibition: at 57.1 µM (top of the series) unless noted. In a few lines: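 Inhibition of spike-mediated entry was scored in human ACE2-transfected Expi293F cells. Particles were MLV-pseudotyped with Wuhan-Hu-1 S carrying a 19-aa C-terminal deletion; signal was luciferase after two days, scaled between spike PP and fusion-protein-free PP.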

The target of test [8] is Alpha-galactosidase (Coffea arabica) (UniProt Q42656). The test can be described thus: Counterscreen for Glucocerebrosidase Inhibitors: qHTS Assay for Coffee Bean alpha-Galactosidase at pH 4.5 (AID 957; active = well fitted curve in the direction sought with a large enough effect; an effect the other way counts as inactive or inconclusive;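 note: plate controls were enzyme alone for no effect and no enzyme for full effect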). In outline: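 Coffee bean alpha-galactosidase 2 nM, substrate 4-MU-alpha-Gal 80 uM, pH 4.5 citrate/Tween-20, 20 min RT. Cpd titration 0.7 nM–77 uM. Stop pH 10, fluorescence 365/440 nm; Hill-equation AC50.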
Chain of Alpha-galactosidase (Coffea arabica) (Q42656 whole entry, looked up): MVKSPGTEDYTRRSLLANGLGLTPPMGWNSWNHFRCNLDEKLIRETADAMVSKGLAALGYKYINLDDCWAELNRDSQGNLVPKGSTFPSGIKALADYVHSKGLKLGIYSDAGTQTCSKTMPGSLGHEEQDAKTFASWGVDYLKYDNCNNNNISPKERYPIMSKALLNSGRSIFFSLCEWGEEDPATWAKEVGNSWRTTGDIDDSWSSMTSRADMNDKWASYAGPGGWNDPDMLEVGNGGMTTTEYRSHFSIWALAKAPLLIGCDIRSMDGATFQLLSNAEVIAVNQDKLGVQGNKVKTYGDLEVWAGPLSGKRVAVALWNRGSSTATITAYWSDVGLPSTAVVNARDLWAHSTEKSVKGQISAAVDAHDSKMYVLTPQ

Test [9] has the same target. The test can be described thus: Counterscreen for Glucocerebrosidase Inhibitors: qHTS Assay for Coffee Bean alpha-Galactosidase at pH 5.9 (AID 998; active = well fitted curve in the direction sought with a large enough effect; an effect the other way counts as inactive or inconclusive;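 note: plate controls were uninhibited enzyme for no effect and no-enzyme basal signal for full effect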). In outline: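 Compounds were titrated from 0.7 nM to 77 uM against green coffee bean alpha-galactosidase (2 nM) using 80 uM fluorogenic 4-methylumbelliferyl substrate. After 20 min at room temperature, reactions were stopped at pH 10 and read by fluorescence.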

Test [10] is described as follows: Confirmatory qHTS for VERO E6 Cytotoxicity Assay: Counterscreen for SARS-CoV-2 CPE Assay (AID 1508605). Note: % is set by controls: 0 for no effect and ±100 for the full control effect; nearly all actives have a fitted effect of over 60% in size.
Test [11] can be described thus: Confirmatory qHTS for activators (rescue) of SARS-CoV-2 Cytopathic Effect (CPE) (AID 1508606). Note: potency is the fitted concentration of half-maximal effect; nearly all actives have a fitted effect of over 70% in size.
A short description of test [12]: Primary qHTS for inhibitors of SARS-S pseudo-typed particle cell entry (AID 1479145). Note: % is set by controls: 0 for no effect and ±100 for the full control effect; nearly all actives have a fitted effect of over 45% in size.
Test [13] can be described thus: Primary qHTS for Huh7 cytotoxicity: counterscreen for inhibitors of MERS-S pseudotyped particle cell entry (AID 1479147). As to conditions: outcome: dose series up to 57.1 µM unless noted.
Test [14] is described as follows: Primary qHTS for Vero E6 cytotoxicity: counterscreen for inhibitors of SARS-S pseudo-typed particle cell entry (AID 1479150). As to conditions: outcome: dose series up to 57.1 µM unless noted.
In test [15] the target is Nuclear receptor subfamily 1 group I member 3 (Homo sapiens) (UniProt Q14994). The test can be described thus: Primary qHTS for antagonist of constitutive androstane receptor (CAR) against the NCATS DSHEA and TCM libraries (AID 1794836; active = well fitted curve in the direction sought with a large enough effect; an effect the other way counts as inactive or inconclusive;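 note: HepG2 cells stably expressing hCAR with CYP2B6 luciferase reporter stimulated by CITCO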). In outline:
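Antagonist mode: CAR reporter luminescence (ONE-Glo) in HepG2-CYP2B6-hCAR cells stimulated with 48 uM CITCO (final) over 24 h at 37 C, compounds titrated; viability read first by CellTiter-Fluor fluorescence.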

Records with an inconclusive call do not appear. The source made the active and inactive calls. Unless noted, calls come from the whole dose curve.

Consider 15 compounds from PubChem BioAssay (NCATS).

Chain of Nuclear receptor subfamily 1 group I member 3 (Homo sapiens) (Q14994 whole entry, looked up): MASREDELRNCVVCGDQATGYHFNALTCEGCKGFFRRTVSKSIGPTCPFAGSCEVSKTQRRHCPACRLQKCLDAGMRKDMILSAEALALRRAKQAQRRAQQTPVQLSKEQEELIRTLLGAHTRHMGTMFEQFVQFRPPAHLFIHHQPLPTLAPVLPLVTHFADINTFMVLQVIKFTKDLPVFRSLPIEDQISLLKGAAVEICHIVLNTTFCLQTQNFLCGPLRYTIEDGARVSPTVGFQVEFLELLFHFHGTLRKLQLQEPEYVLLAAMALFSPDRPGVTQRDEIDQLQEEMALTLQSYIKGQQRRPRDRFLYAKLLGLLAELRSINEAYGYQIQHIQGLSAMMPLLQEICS

Turning to `COc1cc(N2CCC(C(N)=O)CC2)ccc1Nc1nc(N)c(Cl)c(Nc2ccccc2S(=O)(=O)C(C)C)n1`, the Potency in test [1] was 12.2 µM (active); in test [2], 1.72 µM (active); in test [3], 0.769 µM (active). The Potency result in [4] was “inactive”.

Take `CN(CC(=O)N(Cc1ccc(C2CCCCC2)cc1)c1ccc(C(=O)O)c(O)c1)S(=O)(=O)c1c(F)c(F)c(F)c(F)c1F`: the Potency entry in test [5], in test [3], in test [6] and in test [4] was “inactive” in each case. The Potency in test [1] was 27.3 µM (active). Also, the activity change, negative = inhibition in [7] is -15.1%.

For `C[C@@H]1CN(Cc2ccc(F)cc2)[C@@H](C)CN1C(=O)c1cc2c(C(=O)C(=O)N(C)C)cn(C)c2cc1Cl`, the Potency result in test [5], in test [6] and in [4] was “inactive” each time. The Potency in test [3] was 30.6 µM (active). Also, the activity change, negative = inhibition in test [7] is -24.1%.

For `Cc1c(NC(=O)c2ccc(C(C)(C)C)cc2)cccc1-c1cn(C)c(=O)c(Nc2ccc(C(=O)N3CCOCC3)cc2)n1`, the Potency entry in [5], in test [1], in [3], in test [6], in test [7] and in test [4] was “inactive” throughout.

As to `CC(=O)N1CCN(c2ccc(OCc3nn(C)c(C)c3-c3cccc4c(CCCOc5cccc6ccccc56)c(C(=O)O)n(Cc5cccnc5)c34)cc2)CC1`, the Potency result in test [5], in test [1], in [3] and in test [4] was “inactive” in each case.

Regarding `CC1(C)Cc2c(sc(NC(=S)NC(=O)c3ccccc3)c2C(=O)O)CO1`, the Potency in [1] is 21.7 µM (active); in test [2], 38.5 µM (active). Further, the Potency entry in [6], in [7] and in test [4] was “inactive” each time.

`COc1ccc(-c2cc(=O)c3c(O)cc(O)cc3o2)cc1O`: the Potency in test [5] and in [3] was 24.3 µM (active) in each case. In addition, the Potency entry in test [6] and in test [4] was “inactive” in each case.

Consider `CCC[C@@H](NC(=O)[C@@H]1[C@H]2CCC[C@@H]2CN1C(=O)[C@@H](NC(=O)[C@@H](NC(=O)c1cnccn1)C1CCCCC1)C(C)(C)C)C(=O)C(=O)NC1CC1`, for which the Potency result in [5], in [1], in [3] and in test [4] was “inactive” throughout.

As for `CN(C)CC[C@H](c1ccc(Cl)cc1)c1ccccn1`, the outcome in test [8] and in [9] was inactive. Also, the Potency entry in test [5], in test [2], in test [3] and in test [4] was “inactive” throughout.

For the compound `COc1cccc([C@@H](C)NCCCc2ccccc2Cl)c1`, the Potency entry in test [5], in test [1], in [3], in test [10] and in test [4] was “inactive” in each case. Besides, the values for the Potency in test [11] and in test [7] were 10 µM (active) and 22.4 µM (active), respectively.

For `O=C1NC(=O)C(=Cc2cccc(C(F)(F)F)c2)S1`, in [1], the Potency was 13.7 µM (active). In addition, in test [4], the Potency result is “inactive”.

In the case of `N#Cc1c(N(CC(=O)O)CC(=O)O)sc(C(=O)O)c1CC(=O)O`, the Potency entry in [5], in test [1], in test [3] and in test [4] was “inactive” each time. In addition, in test [12], the activity change, negative = inhibition was -19.2% [at 0.573 µM] (inactive). Further, the outcome in [13] was “inactive [at 0.573 µM]”; in test [14], “inactive [at 0.573 µM]”; in [6], “inactive [at 0.702 µM]”; in test [7] it was “inactive [at 0.702 µM]”.

`CCOc1ccccc1OCCNC(C)Cc1ccc(OC)c(S(N)(=O)=O)c1` (stereo not drawn): the Potency result in test [5], in test [1], in test [3] and in [4] was “inactive” throughout.

Regarding `Cc1cc2nc3c(=O)[nH]c(=O)nc-3n(CC(O)C(O)C(O)CO)c2cc1C` (stereo not drawn), the Potency entry in test [5], in test [1], in test [6], in test [15] and in test [4] was “inactive” throughout.

On to `O=C1NC(=O)/C(=C/c2cccc(C(F)(F)F)c2)S1`, for which the Potency result in test [10] and in [4] was “inactive” each time.
